This is an account of results in PubChem BioAssay AID2016 (NMMLSC, 2009).

Out of some 330,000 compounds screened, about 1,700 (0.52%) were called active.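 How the source made its calls: active means GFP response versus DMSO above a set limit, roughly screen mean plus 3 SD (cut at about 180% in these data); inconclusive means fewer than 70 cells counted for a yeast strain; inactive means the rest.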 Only a selection was taken, and actives are over-represented in it overall.

This assay can be described thus: modulators of MEP2-GFP levels in yeast, primary screen, S. cerevisiae, multiplex flow cytometry, MLPCN library (AID 2016).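 Further: median GFP fluorescence of the barcode-gated MEP2-GFP cells per well.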 Conditions: S. cerevisiae MEP2-GFP strain, 3 h, at 10 µM, stronger effect = higher value, 100% = DMSO control level. Background: A flow cytometer gives signals particle by particle.
As to `CC1CCC(NS(=O)(=O)c2ccc3c(c2)n(C)c(=O)c(=O)n3C)CC1` (stereo not drawn), the GFP response vs DMSO is 102% (inactive). The result for `Cc1ccc(C23CC4CC(CC(C(=O)NCC(=O)O)(C4)C2)C3)cc1` reads 292% [may fluoresce violet] (active); that for `CCC(C)(C)c1ccc(OCC(=O)N(C)C)c(C(C)(C)CC)c1`, 108% (inactive). The value for `Cc1ccc(F)c(NC(=O)CCc2ccccc2)c1` was 93.7% (inactive); that for `Cn1c(COc2ccc(Cl)cc2)nc2ccccc2c1=O` was 102% (inactive); that for `COc1ccc(-n2nnnc2SCc2nc(N)nc(N3CCOCC3)n2)cc1` was 283% [may fluoresce violet] (active).

With `CC(C)(C)c1ccccc1NC(=O)CN1C(=O)NC2(CCCC2)C1=O`, the GFP response vs DMSO was 105% (inactive).

For the compound `O=C(NCCCn1ccnc1)C1CCCN(S(=O)(=O)c2cc(Cl)ccc2Cl)C1` (stereo not drawn), the GFP response vs DMSO is 106% (inactive). Consider `CCOc1cc(/C=N/NC(=O)OC)ccc1OCCSc1ccc(Cl)cc1`, for which the GFP response vs DMSO is 94.9% (inactive). Regarding `CCCCc1c(O)nc2n(c1=O)CCS2`, the GFP response vs DMSO is 92.6% (inactive). The value for `O=C(CNC(=O)c1ccccc1)Oc1ccc([N+](=O)[O-])cc1` was 109% (inactive). The value for `CC(C)(C)C(=O)Nc1ccc(-c2cn3cccnc3n2)cc1` was 119% (inactive); that for `CC(C)CNC(=S)NC(=O)c1ccc(Cl)cc1` was 100% (inactive); that for `COc1ccc(CCNC(=O)CS(=O)(=O)Cc2nc(-c3ccc(C)cc3)oc2C)cc1OC` was 186% (active).

On to `O=C1/C(=C\Nc2ccccc2)CCN1c1ncccn1`, for which the GFP response vs DMSO was 127% (inactive). The result for `CC(=O)C12CC(C)=C(C)CC1CC1C3CCC4=CC(=O)CCC4(C)C3CCC12C` (stereo not drawn) reads 101% (inactive). In the case of `CCn1ncc(Br)c1C(=O)Nc1cc(C)ccc1F`, the GFP response vs DMSO was 233% [may fluoresce violet] (active). The result for `Cc1ccc(SCc2cc(=O)[nH]c(N3CCCCC3)n2)cc1` reads 96.5% (inactive); that for `CC1CC(C)CN(CCCNC(=O)c2csc3c2CCCCC3)C1` (stereo not drawn), 103% (inactive). The value for `COc1ccc(C(=O)NCCSc2ccccc2C)cc1` was 99.7% (inactive); that for `CCOC(=O)c1c(CN(C)C)n(-c2ccccc2)c2cc(Br)c(O)cc12` was 96.5% (inactive). In the case of `Cc1ccc2c(c1)N(CC(=O)NCCc1ccc(Cl)cc1)C(=O)c1cccnc1O2`, the GFP response vs DMSO was 110% (inactive).

Take `Cc1ccc(Cl)c(OCC(=O)NN2CCN(C)CC2)c1`: the GFP response vs DMSO was 103% (inactive). The result for `O=C(CS(=O)(=O)c1cn(Cc2ccc(Cl)cc2)c2ccccc12)N1CCOCC1` reads 91.9% (inactive); that for `CCN1CCN(C(=O)N[C@@H](C(=O)N[C@@H]2C(=O)N3C(C(=O)O)=C(CSc4nnnn4C)CS[C@H]23)c2ccc(O)cc2)C(=O)C1=O`, 94.9% (inactive); that for `Cc1c(NC(=O)c2c([N+](=O)[O-])cnn2C)c(=O)n(-c2ccccc2)n1C`, 284% [may fluoresce violet] (active). The value for `Cc1ccc(C(=O)N/C(=C\c2ccco2)C(=O)N2CCSCC2)cc1C` was 109% (inactive). The result for `COc1ccc(-c2nnn(Cc3nc(N)nc(N4CCCCC4)n3)n2)cc1` reads 107% (inactive); that for `CC(=O)Nc1ccc(NC(=O)CS(=O)(=O)c2cn(CC(=O)N3CCCCC3)c3ccccc23)cc1`, 95.1% (inactive).

Turning to `O=[N+]([O-])c1cccc(/C=N/Nc2ncc(Br)cn2)c1`, the GFP response vs DMSO was 239% (active). As to `CCOC(=O)C1CCN(C(=O)Cc2c(C(=O)O)[nH]c3ccccc23)CC1`, the GFP response vs DMSO was 105% (inactive). The value for `NCCCCCC(=O)N/N=C/c1ccc2nccnc2c1` was 673% [may fluoresce violet] (active); that for `Brc1ccc(C2CC(c3ccccc3)=Nc3ccccc3N2)cc1` (stereo not drawn) was 101% (inactive). The value for `Cc1cc(NC(=O)CCC(=O)N(CC(=O)NC2CCCC2)c2ccc(F)cc2)no1` was 101% (inactive). The value for `COc1ccc(CC(NC(C)=O)C(=O)NC2CCN(C(=O)c3ccc(OC)c(OC)c3)CC2)cc1OC` (stereo not drawn) was 95.1% (inactive); that for `CCOC(=O)N1CCN(S(=O)(=O)c2ccc(OC)cc2)CC1` was 98.6% (inactive). Consider `CC12CCC(=O)N1C(C(=O)NCCN1C(=O)S/C(=C\c3ccccc3F)C1=O)CS2` (stereo not drawn), for which the GFP response vs DMSO is 107% (inactive).

`CCc1noc(C)c1C(=O)NNC(=O)c1ccc(F)cc1`: the GFP response vs DMSO is 100% (inactive). The value for `CCOC(=O)C(C)n1cnc2c(nnn2-c2ccc(F)cc2)c1=O` (stereo not drawn) was 98.2% (inactive); that for `O=C(CC1SC(=Nc2ccccc2F)N(CCN2CCOCC2)C1=O)Nc1ccc(F)cc1F` (stereo not drawn) was 177% (active). On to `COc1ccc(-n2nc(C(=O)NCC(=O)N3CCCCCC3)c3ccccc3c2=O)cc1Cl`, for which the GFP response vs DMSO was 107% (inactive). The value for `COC(=O)c1ccc(-c2noc(CN(Cc3ccccn3)CC3CCCO3)n2)cc1` (stereo not drawn) was 102% (inactive). As to `COc1ccc(C(=O)NC(=S)NNC(=O)c2c(-c3ccccc3)noc2C)cc1`, the GFP response vs DMSO is 113% (inactive). The value for `CN(CCO)Cc1csc2ccc(Br)cc12` was 112% (inactive). The result for `COc1ccc(CNC(=O)C2CCN(C(=O)c3ccccc3)CC2)cc1` reads 96.9% (inactive).

`CN(C)S(=O)(=O)c1cc(C(=O)Nc2ccn(C)n2)c(Cl)cc1Cl`: the GFP response vs DMSO was 7710% [may fluoresce green] (active).

On to `Cc1ccc(C2Nc3cccc4cccc(c34)N2)cc1`, for which the GFP response vs DMSO is 110% (inactive). Take `Cc1c(C#N)c(NC(=O)c2ccccc2)n(Cc2ccccc2)c1C`: the GFP response vs DMSO was 93.8% (inactive). The value for `CCOCCOC(=O)C1=C(C)NC(=O)NC1c1ccc2c(c1)OCO2` (stereo not drawn) was 111% (inactive); that for `CCOc1ccc(C(C(=O)NC2CCCC2)N(C(=O)c2snc(C(N)=O)c2N)C2CCCC2)cc1` (stereo not drawn) was 113% (inactive).

In the case of `O=C(Nc1ccc(Br)c2cccnc12)c1ccc(Cn2cc([N+](=O)[O-])cn2)o1`, the GFP response vs DMSO is 97.1% (inactive). The result for `Cc1cccc(C)c1NC(=O)c1ccc(CN2CCc3ccccc3C2)cc1` reads 101% (inactive). The value for `O=C(Nc1cccc2cccnc12)c1cccc(Cl)c1` was 567% [may fluoresce violet] (active); that for `CC(=O)Nc1ccc(NC(=O)COC(=O)C2CCC(C(C)(C)C)CC2)cc1` (stereo not drawn) was 103% (inactive); that for `COc1ccc(-c2cn3cccnc3n2)cc1` was 101% (inactive). The value for `CCSc1sc(CC)cc1C=O` was 210% [may fluoresce violet] (active); that for `Cc1ccc(CCNC(=O)c2ccc3nc4ccccc4c(=O)n3c2)cc1` was 112% (inactive). For `Oc1ccccc1C1=NN(c2ccccc2)C(c2ccccc2)C1` (stereo not drawn), the GFP response vs DMSO is 107% (inactive).

Consider `CC(=O)N(C)c1ccc(NC(=O)C(F)(F)F)cc1`, for which the GFP response vs DMSO was 100% (inactive).

As to `CCOC(=O)N1CCN(S(=O)(=O)c2ccc(Br)cc2)CC1`, the GFP response vs DMSO is 576% [may fluoresce violet] (active).

Take `N#Cc1cccc(NC(=O)COC(=O)c2ccccc2C(=O)c2ccc(Cl)c([N+](=O)[O-])c2)c1`: the GFP response vs DMSO is 112% (inactive).

`Cc1cc(C)cc(NC(=O)COc2coc(CN3CCN(c4ccccc4)CC3)cc2=O)c1`: the GFP response vs DMSO is 105% (inactive).

As to `Cc1ccc(OCC(=O)Nc2ccc(N3CCN(C(=O)c4ccco4)CC3)cc2)c(C)c1`, the GFP response vs DMSO was 229% [may fluoresce violet] (active). The result for `CCOc1ccc(CN(Cc2ccco2)C(c2cccs2)c2nnnn2C(C)(C)C)cc1` (stereo not drawn) reads 98.9% (inactive). The value for `Cc1ccc2nc(-c3ccc(SCC(=O)Nc4cc(C)on4)nc3)[nH]c2c1` was 103% (inactive); that for `CCOCCn1c(-c2ccccc2)nc2ccccc21` was 236% [may fluoresce violet] (active); that for `O=C(CC(n1cncn1)C(Cl)(Cl)Cl)c1ccc([N+](=O)[O-])cc1` (stereo not drawn) was 91.9% (inactive). The result for `CC(=O)NCC(=O)N1CCC(n2nccc2NC(=O)CCCc2ccccc2)CC1` reads 95.6% (inactive); that for `CCS(=O)(=O)Nc1ccc(C2=NN(C(C)=O)C(c3cccs3)C2)cc1` (stereo not drawn), 107% (inactive). As to `O=C(Nc1nccs1)c1cc(S(=O)(=O)N2CCOCC2)c(Cl)cc1Cl`, the GFP response vs DMSO is 97.8% (inactive). On to `CC(C)(C)NC(=O)C(c1ccc(Cl)cc1)N(CCO)C(=O)c1snc(C(N)=O)c1N` (stereo not drawn), for which the GFP response vs DMSO is 97.4% (inactive).

With `CCOC(=O)c1cnc(SCC(=O)Nc2cccc(OC)c2)nc1N`, the GFP response vs DMSO was 90.7% (inactive). The result for `O=C(NCc1ccco1)C1CCCN(S(=O)(=O)c2cccc3nonc23)C1` (stereo not drawn) reads 97.8% (inactive).

`Cc1nn(C)c(C)c1C(C)NC(=O)c1ccc(OC2CCN(Cc3ccccn3)CC2)cc1` (stereo not drawn): the GFP response vs DMSO is 111% (inactive). The value for `COCCN(C(=O)CCC(=O)Nc1ccccn1)C(C(=O)NCCC(C)C)c1ccc(OC)cc1` (stereo not drawn) was 107% (inactive); that for `O=c1c2c(nc3nc[nH]n13)CCC2` was 532% [may fluoresce violet] (active); that for `COc1ccc(OC)c(NC(=O)CSc2nc(-c3ccccc3)cc(=O)[nH]2)c1` was 107% (inactive). The result for `Cc1c(C(=O)Nc2cccc(-c3nnc4n3CCCCC4)c2)oc2ccccc12` reads 104% (inactive). The value for `C=CCNC(=O)C12CC3CC(C1)CC(C(=O)NCC=C)(C3)C2` was 106% (inactive).

Consider `CCOc1ncccc1C(=O)OCc1cn2cc(Cl)ccc2n1`, for which the GFP response vs DMSO was 561% [may fluoresce violet] (active). Turning to `COc1ccccc1NC(=O)C[n+]1ccccc1`, the GFP response vs DMSO was 108% (inactive). The result for `CCC(=C/c1sc2ccc3ccccc3c2[n+]1C)/C=C1\Sc2ccc3ccccc3c2N1C` reads 285% (active); that for `CC(CN1CCOCC1)OC(=O)c1ccc(C(C)(C)C)cc1` (stereo not drawn), 110% (inactive). The result for `CCOc1ccc(CN(C)C(=O)c2ccc(=O)[nH]c2)cc1` reads 104% (inactive).

Take `O=C(CC1CCCCC1)NCc1ccc(F)cc1`: the GFP response vs DMSO was 92.1% (inactive). Consider `O=C(CSc1nnnn1-c1ccc(O)cc1)c1ccc(F)cc1`, for which the GFP response vs DMSO was 106% (inactive).

Consider `CC1(C)Cc2c(sc3nc(SCC(=O)NCc4ccccc4)n(-c4ccccc4)c(=O)c23)CS1`, for which the GFP response vs DMSO was 107% (inactive).

For the compound `O=C1N(Cc2ccc3c(c2)OCO3)c2ccccc2C1(O)c1c[nH]c2ccccc12` (stereo not drawn), the GFP response vs DMSO is 104% (inactive).
